Tests used:
Assay type in all cases: functional
Plasmodium falciparum [1] = assay: GSK_TCMDC: Inhibition of Plasmodium falciparum 3D7 in whole red blood cells, using parasite LDH activity as an index of growth. Test compounds present at 2uM
Plasmodium falciparum [2] = assay: GSK_TCMDC: Inhibition of Plasmodium falciparum Dd2 in whole red blood cells, using parasite LDH activity as an index of growth. Test compounds present at 2uM
HepG2 = assay: GSK_TCMDC: Percent inhibition of human HepG2 cell line. Test compounds present at 10uM.

Compound	Inhibition (Plasmodium falciparum [1])	Inhibition (Plasmodium falciparum [2])	Inhibition (HepG2)
COc1ccc2nccc(N3CCN(CCNCc4ccc5c(n4)NC(=O)CO5)CC3)c2c1.Cl	92%	5%	18%
Cl.Cn1nc(C(F)(F)F)cc1-c1ccc(C(=O)Nc2ccc3c(c2)CNCC3(C)C)s1	88%	36%	10%
O=C(O)C(F)(F)F.c1ccc(-n2ncc(CNCc3ccc(-c4ccc(-c5nc6ccccc6[nH]5)s4)cc3)n2)cc1	93%	46%	27%
Cc1ccc(CNC(=O)c2cnc(N3CCN(c4ccncc4)CC3)c(Cl)c2)cc1.O=C(O)C(F)(F)F	92%	6%	27%
CCNC(=O)Nc1cccc(-c2cccc(-c3nc4cccc(C)c4[nH]3)c2)c1	85%	31%	7%
Cc1ccc2nc3c(cc(C(=O)NCCc4ccccc4)c(=N)n3CCCOC(C)C)c(=O)n2c1	96%	12%	15%
COc1cc2c(cc1S(=O)(=O)c1ccc(COc3ccc(C(F)(F)F)cc3)cc1)CNCC2.Cl	100%	89%	32%
O=C(NC(CCCN1CCC2(CC1)OCc1ccccc12)c1ccc(Cl)c(Cl)c1)c1cc(C(F)(F)F)cc(C(F)(F)F)c1 (stereo not given)	100%	99%	55%
Cl.N=C(N)NCCCN(Cc1ccccc1)c1ccccc1	100%	97%	0%
Cc1cccc(CN2CCN(c3ncc(C(=O)NC4CC4)cc3Cl)CC2)c1.O=C(O)C(F)(F)F	84%	73%	2%
